Measured values: PubChem BioAssay (NCATS)
Results filed as inconclusive are left out. The source made the active and inactive calls. The call rests on the fitted dose curve; in most records, active means well fitted curve in the direction sought with a large enough effect; inconclusive means small, poorly fitted or top-dose-only effect, or another doubt; inactive means no such curve, though single readings can be large; an effect the other way counts as inactive or inconclusive. *1 amine or outer side, *2 acyl side, *3 side chain or, on linkers, in order; H or OH if unused. Where a SMILES comes first, the peptide text is derived from it. Bridges are numbered along the chain shown (N, C = ends). [ ]: non-standard residue; d: D form. The star is where a group is joined. ξ: configuration not given here. X10 = NC1=NCCC(C(N[*:1])C(=O)[*:2])N1; ΔAla(3-NHCONH2) = NC(=O)NC=C(N)C(=O)O; ξβ3hOrn = NCCCC(N)CC(=O)*; Dap = NC[CH](N)C(=O)O

Key:
[1] = qHTS of pediatric cancer cell lines to identify multiple opportunities for drug repurposing: Primary screen for TC32 cells (AID 1347089); further: on the % scale 0 is the no-effect control and ±100 the full control effect; nearly all actives have a fitted effect of over 60% in size
Summary of the method: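 qHTS, TC32, 48 h drug treatment, CellTiter-Glo luminescence as a proxy for metabolically active cells; primary top concentration 46 µM (MIPE 11-pt, NPC 8-pt); confirmatory 11-pt.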

[2] = qHTS of pediatric cancer cell lines to identify multiple opportunities for drug repurposing: Primary screen for DAOY cells (AID 1347090);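 further: series mostly up to about 46 µM; plate controls were DMSO for no effect and bortezomib for full effect; nearly all actives have a fitted effect of over 55% in size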
Summary of the method: (§1)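 Eight- or eleven-point concentration series, 48 h treatment at 37 degrees C in growth media; readout CellTiter-Glo luminescence. Potency and efficacy were taken from the concentration-response curves.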

[3] = qHTS of pediatric cancer cell lines to identify multiple opportunities for drug repurposing: Primary screen for SJ-GBM2 cells (AID 1347091);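 further: plate controls were DMSO neutral control for no effect and bortezomib for full effect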
Summary of the method: as §1

[4] = qHTS of pediatric cancer cell lines to identify multiple opportunities for drug repurposing: Primary screen for A673 cells (AID 1347092); further: on the % scale 0 is the no-effect control and ±100 the full control effect; nearly all actives have a fitted effect of over 45% in size
Summary of the method: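 Luminescence from CellTiter-Glo, taken after 15 min at room temperature, served as the proxy for metabolically active cells following 48 h treatment. Both potency and efficacy were taken from curves fitted to the titration data.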

[5] = qHTS of pediatric cancer cell lines to identify multiple opportunities for drug repurposing: Primary screen for SK-N-MC cells (AID 1347093);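 further: series mostly up to about 46 µM; plate controls were DMSO neutral control for no effect and bortezomib for full effect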
Summary of the method: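 Metabolically active cells were quantified by ATP-dependent luminescence (CellTiter-Glo, 15 min at room temperature) following 48 h treatment. Cells had been plated at 500-1,000 per well and settled for 5 h beforehand.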

[6] = qHTS of pediatric cancer cell lines to identify multiple opportunities for drug repurposing: Primary screen for BT-37 cells (AID 1347094);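 further: series mostly up to about 57 µM; plate controls were DMSO for no effect and bortezomib for full effect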
Summary of the method: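 Cells seeded at 500-1,000 cells/well in growth media, rested 5 hours at 37 degrees C, 5% CO2, then dosed; MIPE compounds at 11-point (from 0.78 nM) and NPC at 8-point (from 0.59 nM) final concentrations. Viability by CellTiter-Glo luminescence after 48 hours.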

CC1(C)OC(=O)Nc2ccc(Br)cc21
inactive: Potency [1] | Potency [2] | Potency [3] | Potency [4] | Potency [5] | Potency [6]

NCCCC(N)CC(=O)NCC1NC(=O)C(CO)NC(=O)C(N)CNC(=O)C(C2CCN=C(N)N2)NC(=O)C(=CNC(N)=O)NC1=O (stereo not drawn) (H-[Dap]S[Dap](ξβ3hOrn)[ΔAla(3-NHCONH2)][X10]; lactam 1-C; configuration not given here)
inactive: activity change, negative = cytotoxic [1] 5.9% [at 0.594 µM] | activity change, negative = cytotoxic [2] 6.38% [at 0.597 µM] | activity change, negative = cytotoxic [3] 34.8% [at 0.597 µM] | activity change, negative = cytotoxic [4] -4.68% [at 0.597 µM] | activity change, negative = cytotoxic [5] -13.5% [at 0.597 µM] | activity change, negative = cytotoxic [6] 18% [at 0.745 µM]

CC(=O)OCC(=O)Nc1cc(C#N)cc(NC(=O)COC(C)=O)c1Cl
inactive: Potency [1] | Potency [2] | Potency [3] | Potency [4] | Potency [5] | Potency [6]

CCNC(=O)NCCCOc1cccc(CN2CCCCC2)c1
inactive: Potency [1] | Potency [2] | Potency [3] | Potency [4] | Potency [5] | Potency [6]

O=C(O)c1[nH]n(-c2ccc(S(=O)(=O)O)cc2)c(=O)c1N=Nc1ccc(S(=O)(=O)O)cc1
inactive: Potency [1] | Potency [2] | Potency [3] | Potency [4] | Potency [5] | Potency [6]

Cc1ncc(CO)c(CO)c1O
inactive: Potency [1] | Potency [2] | Potency [3] | Potency [4] | Potency [5] | Potency [6]

Cc1nc2n(c(=O)c1CCN1CCC(C(=O)c3ccc(F)cc3)CC1)CCS2
inactive: Potency [1] | Potency [2] | Potency [3] | Potency [4] | Potency [5] | Potency [6]

CC(C)(C)CC(=O)OCC(=O)[C@@]1(O)CC[C@H]2[C@@H]3CCC4=CC(=O)C=C[C@]4(C)[C@H]3[C@@H](O)C[C@@]21C
inactive: Potency [1] | Potency [2] | Potency [3] | Potency [4] | Potency [5] | Potency [6]

CO[C@]1(NC(=O)CSC(F)F)C(=O)N2C(C(=O)O)=C(CSc3nnnn3CCO)CO[C@H]21
inactive: Potency [1] | Potency [2] | Potency [3] | Potency [4] | Potency [5] | Potency [6]

C[C@H]1C[C@@H]2[C@H]([C@@H](O)C[C@@]3(C)[C@H]2CC[C@]3(O)C(=O)CO)[C@@]2(C)C=CC(=O)C=C12
inactive: Potency [1] | Potency [2] | Potency [3] | Potency [4] | Potency [5] | Potency [6]

CO[C@@]1(NC(=O)CSC[C@@H](N)C(=O)O)C(=O)N2C(C(=O)O)=C(CSc3nnnn3C)CS[C@@H]21
inactive: Potency [1] | Potency [2] | Potency [3] | Potency [4] | Potency [5] | Potency [6]

Cc1cc(C(C)(C)C)c(O)c(C(C)(C)C)c1
inactive: Potency [1] | Potency [2] | Potency [3] | Potency [4] | Potency [5] | Potency [6]

C/C(=C1\CCOC(=O)S1)N(C=O)Cc1cnc(C)nc1N
inactive: Potency [1] | Potency [2] | Potency [3] | Potency [4] | Potency [5] | Potency [6]

CN(C)CCCOC1(Cc2ccccc2)CCCCCC1
inactive: Potency [1] | Potency [2] | Potency [3] | Potency [4] | Potency [5] | Potency [6]

Nc1ccc(C(=O)N2CC3CC(CN(Cc4ccccc4)C3)C2)cc1
inactive: Potency [1] | Potency [2] | Potency [3] | Potency [4] | Potency [5] | Potency [6]

COC(=O)/C=C(/C)N
inactive: Potency [1] | Potency [2] | Potency [3] | Potency [4] | Potency [5] | Potency [6]

CN1CCN(N)CC1
inactive: Potency [1] | Potency [2] | Potency [3] | Potency [4] | Potency [5] | Potency [6]

CCCC(CCC)(C(=O)OCC)C(=O)OCC
inactive: Potency [1] | Potency [2] | Potency [3] | Potency [4] | Potency [5] | Potency [6]

CC(C)(C)NCC(O)COc1ccccc1OCC1CCCO1 (stereo not given)
inactive: Potency [1] | Potency [2] | Potency [3] | Potency [4] | Potency [5] | Potency [6]

CCOC(=O)NNc1nncc2ccccc12
inactive: Potency [1] | Potency [2] | Potency [3] | Potency [4] | Potency [5] | Potency [6]

O=C1CC(c2ccc(Cl)cc2)CC(=O)N1
inactive: Potency [1] | Potency [2] | Potency [3] | Potency [4] | Potency [5] | Potency [6]

COc1cc(NS(=O)(=O)c2ccc(N)cc2)nc(C)n1
inactive: Potency [1] | Potency [2] | Potency [3] | Potency [4] | Potency [5] | Potency [6]

O=C1Cc2cc(Cl)ccc2N1
inactive: Potency [1] | Potency [2] | Potency [3] | Potency [4] | Potency [5] | Potency [6]

C[C@H]1C[C@H](O)c2ccsc2S1(=O)=O
inactive: Potency [1] | Potency [2] | Potency [3] | Potency [4] | Potency [5] | Potency [6]

NS(=O)(=O)c1cc2c(cc1Cl)CN(C1CCCCC1)C2=O
inactive: Potency [1] | Potency [2] | Potency [3] | Potency [4] | Potency [5] | Potency [6]

CC(=O)OCC(=O)[C@@]1(O)CCC2C3CCC4=CC(=O)CC[C@]4(C)C3[C@@H](O)C[C@@]21C (stereo not given in full)
inactive: Potency [1] | Potency [2] | Potency [3] | Potency [4] | Potency [5] | Potency [6]

C=C(C)C(=O)OCC(O)CO (stereo not given)
inactive: Potency [1] | Potency [2] | Potency [3] | Potency [4] | Potency [5] | Potency [6]

O=C1CC[C@H](C(=O)N2CCCCC2)N1
inactive: Potency [1] | Potency [2] | Potency [3] | Potency [4] | Potency [5] | Potency [6]

CCC1(c2cnc[nH]2)Cc2ccccc2C1
inactive: Potency [1] | Potency [2] | Potency [3] | Potency [4] | Potency [5] | Potency [6]

COC(=O)CCCCC(CCSS/C(CCO)=C(\C)N(C=O)Cc1cnc(C)nc1N)SC(C)=O (stereo not given)
inactive: Potency [1] | Potency [2] | Potency [3] | Potency [4] | Potency [5] | Potency [6]
